# Experimental data reported in PubChem BioAssay (NCATS).
# Results filed as inconclusive are left out. The source made the active and inactive calls. Unless noted, calls come from the whole dose curve.
# System: not listed separately
# Experiment: qHTS for Inhibitors of the Functional Ribonucleoprotein Complex (vRNP) of Lymphocytic Choriomeningitis Arenaviruses (LCMV): Viability assay - alamar blue signal for LCMV Primary Screen (AID 1347085; calls by dose curve; tested in HEK293 reporter line; note: nearly all actives have a fitted effect of over 80% in size)
# Settings: alamar blue viability counter-screen, LCMV vRNP screen cells; series mostly up to 57.5 µM
# Potency is the fitted concentration of half-maximal effect.
row,Structure (SMILES),Potency
1,COc1cc2ncn(-c3cc(OCc4ccccc4C(F)(F)F)c(C(N)=O)s3)c2cc1OC,1.72 µM (active)
2,COC(=O)c1ccc2c(C(=Nc3ccc(N(C)C(=O)CN4CCN(C)CC4)cc3)c3ccccc3)c(O)[nH]c2c1,27.3 µM (active)
3,CCOc1cc(C=C2C(=O)N(c3ccccc3)N=C2C)cc(Cl)c1OCC(=O)OC,7.69 µM (active)
4,COc1cc2nc(N3CCCN(C)CC3)nc(NC3CCN(Cc4ccccc4)CC3)c2cc1OC,21.7 µM (active)
5,O=C(NCCCNc1nc(Nc2cccc(NC(=O)N3CCCC3)c2)ncc1I)c1cccs1,34.3 µM (active)
6,OCCn1cc(-c2ccc3c(c2)CCC3=NO)c(-c2ccncc2)n1,1.72 µM (active)
7,COc1cc2c(Oc3ccc4[nH]c(C)cc4c3F)ncnc2cc1OCCCN1CCCC1,inactive
8,Nc1ccc([N+](=O)[O-])cc1O,inactive
9,CC(C)[C@H](CO)Nc1nc(Nc2ccc(C(=O)O)c(Cl)c2)c2ncn(C(C)C)c2n1,3.85 µM (active)
10,Cc1nc(N)sc1-c1ccnc(Nc2ccc(N3CCOCC3)cc2)n1,13.7 µM (active)
11,COc1ccc2c3n(c(=NC(=O)c4cccnc4)nc2c1OC)CCN3,0.968 µM (active)
12,CCc1cc(-c2n[nH]c(C)c2-c2ccc3c(c2)OCCO3)c(O)cc1O,6.85 µM (active)
13,c1ccc2c(CCNc3ccc(Nc4ccncc4)cc3)c[nH]c2c1,17.2 µM (active)
14,COc1cc2c(cc1OC)CN(CCc1ccc(NC(=O)c3cccc4c(=O)c5cccc(OC)c5[nH]c34)cc1)CC2,inactive

# Molecular target: Nucleoprotein (Lymphocytic choriomeningitis virus (strain Armstrong)) (UniProt P09992)
# Experiment: qHTS for Inhibitors of the Functional Ribonucleoprotein Complex (vRNP) of Lymphocytic Choriomeningitis Arenaviruses (LCMV): LCMV Primary Screen - GLuc reporter signal (AID 1347086); note: nearly all actives have a fitted effect of over 70% in size
# Settings: LCMV minigenome vRNP cell assay, Gaussia luciferase reporter; series mostly up to 57.5 µM
# Sequence of Nucleoprotein (Lymphocytic choriomeningitis virus (strain Armstrong)) (P09992 whole entry, looked up): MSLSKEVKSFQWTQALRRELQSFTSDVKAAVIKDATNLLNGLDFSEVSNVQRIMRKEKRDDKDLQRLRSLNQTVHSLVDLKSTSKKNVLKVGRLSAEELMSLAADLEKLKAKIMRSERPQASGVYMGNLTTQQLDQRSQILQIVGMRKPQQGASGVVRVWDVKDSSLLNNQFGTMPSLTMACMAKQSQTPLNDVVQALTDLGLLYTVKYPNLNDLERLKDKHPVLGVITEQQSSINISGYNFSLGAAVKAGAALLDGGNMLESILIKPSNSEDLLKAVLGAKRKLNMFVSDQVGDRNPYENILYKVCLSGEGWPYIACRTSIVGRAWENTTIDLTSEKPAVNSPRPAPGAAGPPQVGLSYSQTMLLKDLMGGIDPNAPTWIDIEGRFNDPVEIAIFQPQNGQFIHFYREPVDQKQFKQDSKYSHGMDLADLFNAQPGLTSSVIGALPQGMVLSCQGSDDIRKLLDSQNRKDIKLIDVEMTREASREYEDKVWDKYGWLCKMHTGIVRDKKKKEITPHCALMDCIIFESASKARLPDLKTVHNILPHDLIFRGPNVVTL
row,Structure (SMILES),Potency
1,CC(O)=C(C#N)C(=O)Nc1ccc(C(F)(F)F)cc1,19.3 µM (active)
2,CC(C)(C)c1[nH]cnc1C=c1[nH]c(=O)c(=Cc2ccccc2)[nH]c1=O,0.0314 µM (active)
3,COC(=O)Nc1ccc(-c2nc(N3CCOCC3)c3cnn(C4CCN(C(=O)OC)CC4)c3n2)cc1,inactive
4,Cc1cn2c(-c3cn[nH]c3)cnc2c(Nc2ccc(C(=O)N3CCNCC3)cc2F)n1,2.73 µM (active)
5,Cc1cccc(Nc2nc(N[C@@H]3CCCC[C@H]3N)ncc2C(N)=O)c1,inactive
6,CO[C@@H]1[C@H](N(C)C(=O)c2ccccc2)C[C@H]2O[C@]1(C)n1c3ccccc3c3c4c(c5c6ccccc6n2c5c31)C(=O)NC4,inactive
7,COc1ccccc1[C@H](c1cccc2ccccc12)[C@@](C)(C#N)C(=O)N1CCC(c2cccc(C(F)(F)F)c2)CC1,inactive
8,Cc1cc2c(F)c(Oc3ncnn4cc(OC[C@@H](C)O)c(C)c34)ccc2[nH]1,13.7 µM (active)
9,CCCS(=O)(=O)Nc1ccc(F)c(C(=O)c2c[nH]c3ncc(-c4ccc(Cl)cc4)cc23)c1F,inactive
10,COc1cccc2cc(-c3nc(C4CCC(C(=O)O)CC4)n4ncnc(N)c34)[nH]c12 (centres undefined),3.06 µM (active)
11,O=C(Nc1ccc(Oc2ccc(Cl)cc2)c(Cl)c1)c1cc(I)cc(I)c1O,inactive
12,O=C(C=Cc1cccc(S(=O)(=O)Nc2ccccc2)c1)NO,inactive
13,C[C@@H](Oc1cc(-n2cnc3ccc(CN4CCN(C)CC4)cc32)sc1C(N)=O)c1ccccc1C(F)(F)F,inactive
14,C=C[C@@H]1CN2CCC1C[C@@H]2[C@@H](O)c1ccnc2ccccc12 (some centres undefined),38.5 µM (active)
15,CCCCN1CCC(CNC(=O)c2c3n(c4ccccc24)CCCO3)CC1,4.32 µM (active)
16,CCN1CCN(CC(=O)Nc2ccc(-c3cccc4c(=O)cc(N5CCOCC5)oc34)c3sc4ccccc4c23)CC1,1.22 µM (active)
17,COc1cc2ncnc(Nc3ccc(F)c(Cl)c3)c2cc1NC(=O)C=CCN1CCCCC1,inactive
18,COc1cc2ncn(-c3cc(OCc4ccccc4C(F)(F)F)c(C(N)=O)s3)c2cc1OC,1.72 µM (active)

row,Structure (SMILES),Potency
1,COC(=O)c1ccc2c(C(=Nc3ccc(N(C)C(=O)CN4CCN(C)CC4)cc3)c3ccccc3)c(O)[nH]c2c1,inactive
2,Cc1ccc(N)cc1O,inactive
3,CN[C@@H](C)C(=O)N[C@H]1CCCC[C@H]2CC[C@@H](C(=O)N[C@@H](c3ccccc3)c3cn(CCCCc4ccc(CCCCn5cc([C@@H](NC(=O)[C@@H]6CC[C@@H]7CCCC[C@H](NC(=O)[C@H](C)NC)C(=O)N76)c6ccccc6)nn5)cc4)nn3)N2C1=O,inactive
4,COc1cc2nc(N3CCCN(C)CC3)nc(NC3CCN(Cc4ccccc4)CC3)c2cc1OC,12.2 µM (active)
5,NC(=O)c1ccc(-c2nc(-c3ccc4c(c3)OCCO4)c(-c3ccccn3)[nH]2)cc1,inactive
6,O=C(NCCCNc1nc(Nc2cccc(NC(=O)N3CCCC3)c2)ncc1I)c1cccs1,inactive
7,OCCn1cc(-c2ccc3c(c2)CCC3=NO)c(-c2ccncc2)n1,7.69 µM (active)
8,COc1cc2nccc(Oc3ccc(NC(=O)C4(C(=O)Nc5ccc(F)cc5)CC4)cc3)c2cc1OC,inactive
9,COc1cc2c(Oc3ccc4[nH]c(C)cc4c3F)ncnc2cc1OCCCN1CCCC1,inactive
10,Nc1ccc([N+](=O)[O-])cc1O,inactive
11,CC(C)[C@H](CO)Nc1nc(Nc2ccc(C(=O)O)c(Cl)c2)c2ncn(C(C)C)c2n1,inactive
12,Cc1nc(N)sc1-c1ccnc(Nc2ccc(N3CCOCC3)cc2)n1,inactive
13,COc1ccc2c3n(c(=NC(=O)c4cccnc4)nc2c1OC)CCN3,0.769 µM (active)
14,c1ccc2c(CCNc3ccc(Nc4ccncc4)cc3)c[nH]c2c1,21.7 µM (active)
15,c1ccc2c(-c3cnn4cc(-c5ccc(N6CCNCC6)cc5)cnc34)ccnc2c1,inactive
16,Clc1ccc(C(c2ccc(Cl)cc2)n2cc[n+](CC(OCc3ccc(Cl)cc3Cl)c3ccc(Cl)cc3Cl)c2)cc1 (centres undefined),15.3 µM (active)
17,COc1cc2c(cc1OC)CN(CCc1ccc(NC(=O)c3cccc4c(=O)c5cccc(OC)c5[nH]c34)cc1)CC2,inactive
